Compound activity deposited in PubChem by National Center for Advancing Translational Sciences (NCATS).
Marburg entry inh – qHTS for inhibitors of binding or entry into cells for Marburg Virus; Marburg virus pseudotyped entry inhibition, cell reporter; 300,000 compounds, 1.8% hits; Potency, µM (doses to about 37.8 µM), usual class: inhibitors; calls by dose curve; tested in HEK293 cells
Shiga inhibitor – A qHTS for Small Molecule Inhibitors of Shiga Toxin | Vero cells, Shiga toxin protein synthesis inhibition reporter | inhibition, % at 38.7 µM | 290,000 compounds, 9.2% hits; in the data active = inhibition mostly above about 28%, no sharp cut-off; inactive = mostly below about 43%
Lassa entry inh – qHTS for Inhibitors of binding or entry into cells for Lassa Virus | Lassa virus pseudotype entry inhibition, cell reporter | Potency, µM (doses to about 37.9 µM), most hits filed as inhibitors | 300,000 compounds, 1.2% hits; calls by dose curve; tested in HEK293 cells; note: nearly all actives have a fitted effect of over 50% in size
HCV inhibitor – qHTS Assay for Inhibitors of Hepatitis C Virus (HCV); Huh7.5.1 HCVcc-Cre infection, luciferase reporter, 44 h; Potency, µM (series often up to 41.8 µM), usual class: inhibitors; 340,000 compounds, 3.4% hits; active = well fitted inhibition curve with a large enough effect; inconclusive = small, poorly fitted or top-dose-only effect, or another doubt; inactive = no such curve, though single readings can be large or run the other way
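HCVcc-Cre virus at an moi near 0.5 was added right after compound to cells cultured 4 h from seeding (1,000 cells/well). Luciferase activity was determined 44 h later, 15 min after substrate addition at RT.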
CHX counter – Cycloheximide Counterscreen for Small Molecule Inhibitors of Shiga Toxin; cell reporter, cycloheximide protein synthesis inhibition counterscreen; max response, %; 300,000 compounds, 12% hits; in the data active = max response mostly above about 13%, no sharp cut-off; inactive = mostly below about 14%; note: read at 38.3 µM for the half of the compounds with a filed dose
FMDV antiviral – High Throughput Screening for Foot and Mouth Disease Virus Antivirals; FMDV antiviral cell-based qHTS; Potency, µM (series often up to 57.9 µM), actives largely listed as inhibitors; AID 1159524, 2015; 410,000 compounds, 1.2% hits; calls by dose curve; tested in HEK293T cells; note: read-out not given here; nearly all actives have a fitted effect of over 45% in size
Hits are given with their value; . = inactive; ? = inconclusive; / = no result shown. Sampled rows, rich in hits. Any-hit rate of the full collection: about 13%.

SMILES	Marburg entry inh	Shiga inhibitor	Lassa entry inh	HCV inhibitor	CHX counter	FMDV antiviral
CCCCn1c(C23CC4CC(CC(C4)C2)C3)n[nH]c1=S	?	.	?	.	.	.
O=C(NCc1nnc(SCC(=O)N2CCc3ccccc32)o1)c1ccco1	/	.	/	.	.	.
Cc1ccc(-n2c(O)c(/C=N/c3ncn[nH]3)c3ccccc3c2=O)cc1	?	.	?	?	.	.
C/C(=N\NC(=O)C(N)=O)c1ccc(Br)cc1	?	.	.	.	.	.
CCCCNC(=O)O[C@H]1C[C@@H]2CCN3C(=O)CCC(C)(C)[C@H](C1)[C@H]23	/	.	/	.	.	.
CC(=NNC(=S)N1CCC1)c1ccccn1	?	/	?	1.3µM	/	.
O=C(N/N=C/c1ccc(OC(=O)c2ccccc2Cl)cc1)c1ccccn1	?	51	?	.	49	.
CCC1NC(=O)c2cccnc2-n2c1nc1cc(C)cc(C)c1c2=O (configuration not stated)	/	/	/	/	/	.
Cn1c(=O)n(C)c2cc([N+](=O)[O-])c(N3CCN(S(=O)(=O)c4ccc(C(C)(C)C)cc4)CC3)cc21	?	.	?	14µM	.	/
Cc1cc(C)c2nc(/N=C(\N)NC(=O)c3ccccc3)nc(C)c2c1	?	.	.	.	.	.
Cc1c(C(=O)O)sc(S(=O)(=O)N2CCN(C(=O)Cc3ccc(F)cc3)CC2)c1C(=O)O	?	/	.	.	/	.
CC(=O)c1cnc2nc(SCc3ccccc3C)nn2c1C	?	.	.	.	18.2	.
Cc1oc(C(=O)O)cc1COc1ccccc1Cl	.	.	.	.	.	.
CSc1ccccc1NC(=O)C1CC(c2c(F)cccc2Cl)=NO1 (configuration not stated)	/	42	/	.	30	.
Nc1nnc(N2CCc3ccccc32)s1	.	57	?	.	27	.
O=C(O)c1ccccc1C(=O)N1CC=C(c2ccccc2)CC1	.	.	.	?	27	.
Cc1cc(NC(=S)Nc2cccc3ccccc23)n[nH]1	?	70	.	.	28	.
CCCCC1(C2CCCC2)Cc2cc(OCCCC(=O)O)c(Cl)c(Cl)c2C1=O (configuration not stated)	/	.	/	/	.	.
COc1ccccc1NC(=S)Nc1cccc2cnccc12	?	.	.	10µM	.	?
CN(Cc1ccccc1)C(=O)C(=O)c1c[nH]c2ccccc12	/	/	/	/	/	.
Cc1ccc(C(N)=Nc2ccccc2)cc1	/	.	/	.	15.9	.
O=S(=O)(Cc1ncc(C(F)(F)F)cc1Cl)c1ccccc1	.	51	?	.	45	.
Cn1cc(C(=O)NCc2ccccc2Cl)c(=O)c2cc(S(=O)(=O)N3CCCCCC3)ccc21	.	/	.	/	/	.
COCCCNC(=S)N/N=C/c1ccc(O)cc1	/	.	/	.	.	.
O=C1OC(c2ccc(Cl)cc2)/C(=C(/O)c2ccccc2)C1=O (configuration not stated)	.	65	.	.	37	.
SMILES	Marburg entry inh	Shiga inhibitor	Lassa entry inh	HCV inhibitor	CHX counter	FMDV antiviral
O=C(Oc1ccc(/C=N/Nc2ccccc2)cc1)c1ccccc1	.	75	.	.	22	.
Cc1ccc(CSc2nnc(SCC(=O)N/N=C/C=C/c3ccccc3[N+](=O)[O-])s2)cc1	?	48	?	.	21	.
CSc1cccc(CNC(=O)C2CCC(=O)N(Cc3cccc(C(F)(F)F)c3)C2)c1 (configuration not stated)	/	85.9	/	.	22.5	.
Cc1cc(=O)n2c3c(sc2n1)C(=O)N(Cc1ccccc1)C3=O	/	.	/	/	.	/
Oc1ccc(/C=N/Nc2cc(N3CCCC3)nc(N3CCCC3)n2)cc1	?	.	.	?	.	/
Cc1ccc(NC(=O)Cc2noc3ccccc23)cc1	?	68	?	.	46	.
Cc1cccc(NC(=S)Nc2cccc3ccccc23)c1	.	95	.	?	32	.
CCOC(=O)c1sc(=NC(=O)c2cc(OC)c(OC)c(OC)c2)n(C)c1C	.	.	.	.	.	/
C/C(=N\NC(=O)c1ccc(F)cc1)c1ccc(N2CCOCC2)cc1	?	74	.	.	21	.
O=C(CCC(=O)c1cccs1)NNC(=O)c1cccc(Cl)c1	.	/	.	.	/	.
COC(=O)c1c(-c2ccc(N(C)C)cc2)sc2ccc(OC)cc12	/	/	/	?	/	.
